From PubChem BioAssay (NCI)
About 83,000 compounds went through this panel and 20% of them were active in at least one assay; those are over-represented in the sample as a whole.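 Each cell line was grown in a 96-well plate and treated with one concentration of compound for 48 hours. Values below 10 were considered active.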 Activity calls are given as the source filed them.

Experiments:
Assay in all cases: NCI-60 one-dose screen, 48 h (100 = growth as untreated, 0 = no growth, -100 = all killed)
Settings in all cases: 10 µM unless noted
HCT-15 colon = tested on: HCT-15 colon
HT29 colon = tested on: HT29 colon
SNB-75 CNS = tested on: SNB-75 CNS
SNB-19 CNS = tested on: SNB-19 CNS
U251 CNS = tested on: U251 CNS
PC-3 prostate = tested on: PC-3 prostate
SK-MEL-5 melanoma = tested on: SK-MEL-5 melanoma
UACC-62 melanoma = tested on: UACC-62 melanoma
LOX IMVI melanoma = tested on: LOX IMVI melanoma
SK-MEL-28 melanoma = tested on: SK-MEL-28 melanoma
SK-MEL-2 melanoma = tested on: SK-MEL-2 melanoma
EKVX NSCLC = tested on: EKVX NSCLC
SN12C renal = tested on: SN12C renal
UO-31 renal = tested on: UO-31 renal
TK-10 renal = tested on: TK-10 renal
ACHN renal = tested on: ACHN renal
CAKI-1 renal = tested on: CAKI-1 renal
A498 renal = tested on: A498 renal
CCRF-CEM leukemia = tested on: CCRF-CEM leukemia
MOLT-4 leukemia = tested on: MOLT-4 leukemia

Measured: growth

CCCCCCCC/C=C\CCCCCCCC(=O)OCCCCCC
inactive: HCT-15 colon 101% | HT29 colon 109% | SNB-75 CNS 117% | SNB-19 CNS 112% | U251 CNS 97.1% | PC-3 prostate 91.5% | SK-MEL-5 melanoma 108% | UACC-62 melanoma 110% | LOX IMVI melanoma 98.8% | SK-MEL-28 melanoma 122% | SK-MEL-2 melanoma 123% | EKVX NSCLC 84.9% | SN12C renal 111% | UO-31 renal 91.8% | TK-10 renal 112% | ACHN renal 107% | CAKI-1 renal 96% | A498 renal 70.5% | CCRF-CEM leukemia 98.8% | MOLT-4 leukemia 104%

COC(=O)c1ccc2c(c1)nc(-c1ccc(Cl)cc1)n2-c1cc(C(C)(C)C)[nH]n1
inactive: HCT-15 colon 69.5% | HT29 colon 23% | SNB-75 CNS 47.3% | SNB-19 CNS 78.3% | U251 CNS 38.2% | PC-3 prostate 39% | SK-MEL-5 melanoma 25.9% | UACC-62 melanoma 45.7% | LOX IMVI melanoma 44.2% | SK-MEL-28 melanoma 58% | SK-MEL-2 melanoma 31.6% | EKVX NSCLC 78.3% | SN12C renal 79.1% | UO-31 renal 41.9% | TK-10 renal 86.6% | ACHN renal 75.4% | CAKI-1 renal 50.4% | A498 renal 21.8% | CCRF-CEM leukemia 45.2% | MOLT-4 leukemia 41.8%

CCc1c(C)c2ccc(O)c(-c3cc(-c4ccccc4)c(C#N)c(=O)[nH]3)c2oc1=O
inactive: HCT-15 colon 96.5% | HT29 colon 125% | SNB-75 CNS 52.7% | SNB-19 CNS 108% | U251 CNS 100% | PC-3 prostate 107% | SK-MEL-5 melanoma 94.7% | UACC-62 melanoma 77.3% | LOX IMVI melanoma 93.1% | SK-MEL-28 melanoma 107% | SK-MEL-2 melanoma 117% | EKVX NSCLC 101% | SN12C renal 105% | UO-31 renal 62.9% | TK-10 renal 124% | ACHN renal 103% | CAKI-1 renal 70% | A498 renal 116% | CCRF-CEM leukemia 103% | MOLT-4 leukemia 98.3%

CC(=O)Oc1c(Cl)c(Cl)c(Cl)c(Cl)c1Cl
inactive: HCT-15 colon 95% | HT29 colon 99.9% | SNB-75 CNS 80.1% | SNB-19 CNS 96.3% | U251 CNS 94.7% | PC-3 prostate 91.1% | SK-MEL-5 melanoma 102% | UACC-62 melanoma 88% | LOX IMVI melanoma 93.1% | SK-MEL-28 melanoma 104% | SK-MEL-2 melanoma 90.1% | EKVX NSCLC 87.6% | SN12C renal 94.1% | UO-31 renal 81.6% | TK-10 renal 101% | ACHN renal 95.8% | CAKI-1 renal 89.2% | A498 renal 86.1% | CCRF-CEM leukemia 83.2% | MOLT-4 leukemia 85.6%

COc1cc(OC)c2sc(-c3ccc(-n4cncc4-c4ccc(OC)c(N)c4)cc3)nc2c1
inactive: HCT-15 colon 73.9% | HT29 colon 74.3% | SNB-75 CNS 81.8% | SNB-19 CNS 80.1% | U251 CNS 67.2% | PC-3 prostate 50.4% | SK-MEL-5 melanoma 53.1% | UACC-62 melanoma 85.6% | LOX IMVI melanoma 90.2% | SK-MEL-28 melanoma 104% | SK-MEL-2 melanoma 99.6% | EKVX NSCLC 64.5% | SN12C renal 87% | UO-31 renal 60.6% | TK-10 renal 82.8% | ACHN renal 90.4% | CAKI-1 renal 60.9% | A498 renal 77.8% | CCRF-CEM leukemia 59.2% | MOLT-4 leukemia 58.3%

CN1C(=O)N(C)C2C1NN=c1s/c(=C\c3ccc(C(F)(F)F)cc3)c(=O)n12 (stereo not given)
active: HT29 colon 9.64% | SNB-75 CNS 7.43% | SK-MEL-5 melanoma 4.36%
inactive: HCT-15 colon 24.2% | SNB-19 CNS 30% | U251 CNS 21.6% | PC-3 prostate 18.8% | UACC-62 melanoma 26.7% | LOX IMVI melanoma 36.6% | SK-MEL-28 melanoma 60.4% | SK-MEL-2 melanoma 47.7% | EKVX NSCLC 45.2% | SN12C renal 41.2% | UO-31 renal 49.6% | TK-10 renal 55.5% | ACHN renal 44.6% | CAKI-1 renal 29.6% | A498 renal 18.4% | CCRF-CEM leukemia 11.7% | MOLT-4 leukemia 37.2%

CCCCCCCCCCCCNC(=O)N[C@H](C(=O)N[C@H]1/C=C/CCNC(=O)/C=C/[C@H](C)NC1=O)C(C)C
active: SNB-75 CNS -94.9% | SNB-19 CNS -25.8% | U251 CNS -95.3% | PC-3 prostate -24% | SK-MEL-5 melanoma -100% | UACC-62 melanoma -88.8% | LOX IMVI melanoma -89.2% | SK-MEL-28 melanoma -70.2% | SK-MEL-2 melanoma 8.32% | SN12C renal -42.4% | TK-10 renal 8.32% | A498 renal -55.3% | CCRF-CEM leukemia -5.12% | MOLT-4 leukemia -29%
inactive: HCT-15 colon 27.9% | HT29 colon 11.8% | EKVX NSCLC 25% | UO-31 renal 36.7% | ACHN renal 16.6% | CAKI-1 renal 35.8%

COc1ccc(-c2cc(-c3ccc(OC)cc3)c3sc(=O)[nH]c3n2)cc1
inactive: HCT-15 colon 90.2% | HT29 colon 102% | SNB-75 CNS 88.6% | SNB-19 CNS 73.8% | U251 CNS 72.6% | PC-3 prostate 86.1% | SK-MEL-5 melanoma 96.4% | UACC-62 melanoma 90.1% | LOX IMVI melanoma 92.3% | SK-MEL-28 melanoma 115% | SK-MEL-2 melanoma 103% | EKVX NSCLC 86.6% | SN12C renal 73.7% | UO-31 renal 53.4% | TK-10 renal 89.8% | ACHN renal 93.7% | CAKI-1 renal 76.8% | CCRF-CEM leukemia 108% | MOLT-4 leukemia 92.9%
active: A498 renal -1.41%

CC(C)=CC[C@@H]1CC2(CC=C(C)C)C(=O)C(OC3(C(=O)c4ccccc4)C(=O)C4(CC=C(C)C)C[C@@H](CC=C(C)C)C(C)(C)C(CC=C(C)C)(C4=O)C3=O)(C(=O)c3ccccc3)C(=O)C(CC=C(C)C)(C2=O)C1(C)C (stereo not given in full)
inactive: SNB-75 CNS 37.6% | SNB-19 CNS 11.6% | SK-MEL-28 melanoma 14.9% | CAKI-1 renal 11.5%
active: HCT-15 colon 5.15% | HT29 colon -16.1% | U251 CNS 5.76% | PC-3 prostate -17.3% | SK-MEL-5 melanoma -77.5% | UACC-62 melanoma -71.3% | LOX IMVI melanoma 1.63% | SK-MEL-2 melanoma -46.8% | EKVX NSCLC 2.26% | SN12C renal -17.9% | UO-31 renal -7.33% | TK-10 renal 3.06% | ACHN renal 4.64% | A498 renal -58% | CCRF-CEM leukemia 3.78% | MOLT-4 leukemia -11.9%

CNC(=O)OC1C(O[C@H]2C[C@H]3[C@@H]4CC=C5C[C@@H](O)CC[C@]5(C)[C@H]4CC[C@]3(C)[C@H]2[C@H](C)C(=O)CCC(C)C)OCC(O)C1OC1OCC(O)C(O)C1OC(=O)c1ccc(OC)cc1 (stereo not given in full)
inactive: HT29 colon 14.7% | SNB-75 CNS 18.4% | SNB-19 CNS 23.2% | EKVX NSCLC 30.1% | SN12C renal 59.9% | TK-10 renal 14% | ACHN renal 39.2%
active: HCT-15 colon 0.802% | U251 CNS 1.48% | PC-3 prostate -21.8% | SK-MEL-5 melanoma -27.9% | UACC-62 melanoma -27.6% | LOX IMVI melanoma -31.3% | SK-MEL-28 melanoma -53.3% | SK-MEL-2 melanoma -33.6% | UO-31 renal -18.8% | CAKI-1 renal 0.834% | A498 renal -60.3% | CCRF-CEM leukemia -13.7% | MOLT-4 leukemia -40.2%

CCC(=O)OCc1ccc(OC)cc1
inactive: HCT-15 colon 108% | HT29 colon 102% | SNB-75 CNS 104% | SNB-19 CNS 100% | U251 CNS 97.3% | PC-3 prostate 88.1% | SK-MEL-5 melanoma 108% | UACC-62 melanoma 105% | LOX IMVI melanoma 98% | SK-MEL-28 melanoma 111% | SK-MEL-2 melanoma 112% | EKVX NSCLC 107% | SN12C renal 91% | UO-31 renal 82% | TK-10 renal 107% | ACHN renal 103% | CAKI-1 renal 96.6% | A498 renal 144% | CCRF-CEM leukemia 99.4% | MOLT-4 leukemia 95.3%

COCc1nc(NS(=O)(=O)c2ccc(N)cc2)nc(C)c1Br
inactive: HCT-15 colon 97.7% | HT29 colon 88.6% | SNB-75 CNS 89.4% | SNB-19 CNS 108% | U251 CNS 103% | PC-3 prostate 101% | SK-MEL-5 melanoma 102% | UACC-62 melanoma 101% | LOX IMVI melanoma 94.1% | SK-MEL-28 melanoma 105% | SK-MEL-2 melanoma 96.6% | EKVX NSCLC 95.9% | SN12C renal 108% | UO-31 renal 95.4% | TK-10 renal 93.1% | ACHN renal 102% | CAKI-1 renal 102% | A498 renal 118% | CCRF-CEM leukemia 103% | MOLT-4 leukemia 103%

COc1cc(C2CC(=O)Nc3c2cnn3C)cc(OC)c1OC (stereo not given)
inactive: HCT-15 colon 107% | HT29 colon 105% | SNB-75 CNS 92% | SNB-19 CNS 108% | U251 CNS 100% | PC-3 prostate 108% | SK-MEL-5 melanoma 105% | UACC-62 melanoma 106% | LOX IMVI melanoma 106% | SK-MEL-28 melanoma 119% | SK-MEL-2 melanoma 113% | EKVX NSCLC 119% | SN12C renal 114% | UO-31 renal 90.7% | TK-10 renal 117% | ACHN renal 108% | CAKI-1 renal 106% | A498 renal 113% | CCRF-CEM leukemia 114% | MOLT-4 leukemia 102%

CC(=O)Cc1ccccn1
inactive: HCT-15 colon 98.6% | HT29 colon 95.9% | SNB-75 CNS 104% | SNB-19 CNS 114% | U251 CNS 93.5% | PC-3 prostate 94.8% | SK-MEL-5 melanoma 105% | UACC-62 melanoma 108% | LOX IMVI melanoma 103% | SK-MEL-28 melanoma 106% | SK-MEL-2 melanoma 102% | EKVX NSCLC 97.7% | SN12C renal 111% | UO-31 renal 88.5% | TK-10 renal 109% | ACHN renal 99.5% | CAKI-1 renal 88% | A498 renal 107% | CCRF-CEM leukemia 99.5% | MOLT-4 leukemia 102%
